Assay [1] is described as follows: qHTS assay to identify small molecule antagonists of the estrogen related receptor (ERR) signaling pathway from Tox21 library - cell viability counter screen (AID 1224834). Further: nearly all actives have a fitted effect of over 30% in size. Further: potency means the concentration at half of the fitted maximal effect. The procedure, abridged:
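CellTiter-Fluor fluorescence measured; ERR cells; 17.5 h compound incubation at 37 C; 30 min reagent step.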
A general note: In qHTS, concentration-response curves come from the screen itself.

Assay [2] addresses Luciferin 4-monooxygenase (Photinus pyralis) (UniProt P08659). In words: qHTS assay to identify small molecule inhibitors of firefly luciferase (AID 1224835). Further: nearly all actives have a fitted effect of over 25% in size. Further: potency means the concentration at half of the fitted maximal effect. The procedure, abridged:
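Quantitative HTS format; KM concentrations of both substrates. Purified P. pyralis FLuc activity quantified from luminescence images.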

Assay [3] in a line: qHTS assay to identify small molecule agonists of the constitutive androstane receptor (CAR) signaling pathway - cell viability counter screen (AID 1224836). Further: nearly all actives have a fitted effect of over 45% in size. Further: potency means the concentration at half of the fitted maximal effect. The essentials:
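Double-stable HepG2 hepatoma cells (hCAR plus CYP2B6-2.2kb) are treated for 23 h at 37 C with test compounds in 15-point concentration series. PK11195 at 0.75 uM final is co-added. Cell viability is quantified by CellTiter-Fluor.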

Assay [4] can be described thus: qHTS assay to identify small molecule antagonists of the constitutive androstane receptor (CAR) signaling pathway - cell viability counter screen (AID 1224837). Further: nearly all actives have a fitted effect of over 45% in size. Further: potency means the concentration at half of the fitted maximal effect. The procedure, abridged:
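Using CellTiter-Fluor, viability is scored in HepG2 cells stably carrying hCAR and a 2.2kb CYP2B6 reporter after 23 hr compound exposure across 15 concentrations, with CITCO present at 50 nM.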

For assay [5], the target named is Nuclear receptor subfamily 1 group I member 3 (Homo sapiens) (UniProt Q14994). The assay is described as follows: qHTS assay to identify small molecule antagonists of the constitutive androstane receptor (CAR) signaling pathway (AID 1224838).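 Further: HepG2 cells stably expressing hCAR with CYP2B6 luciferase reporter stimulated by CITCO; nearly all actives have a fitted effect of over 40% in size.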 Further: potency means the concentration at half of the fitted maximal effect. The essentials: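 Reporter luminescence was quantified after 24 h exposure of hCAR/CYP2B6-2.2kb double-stable HepG2 cells to compounds at 15 concentrations in the presence of 50 nM CITCO final.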

The target is the same in assay [6]. The assay is described as follows: qHTS assay to identify small molecule agonists of the constitutive androstane receptor (CAR) signaling pathway (AID 1224839). Further: nearly all actives have a fitted effect of over 15% in size. Further: potency means the concentration at half of the fitted maximal effect.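 On activation: HepG2 cells stably carrying human CAR and a CYP2B6 luciferase reporter; series mostly up to about 92 µM.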 The essentials:
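Readout: firefly luciferase luminescence via ONE-Glo. System: HepG2 double-stable for hCAR and CYP2B6-2.2kb. Conditions: 15-point compound titration, PK11195 at 0.75 uM final, 24 h incubation.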

Assay [7] in a line: qHTS assay to identify small molecule agonists of the estrogen related receptor signaling pathway with the pleiotropic PPARgamma coactivator (PGC) from Tox21 10K library (AID 1224842). Further: nearly all actives have a fitted effect of over 15% in size. The essentials:
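PGC/ERR reporter cells (NTP line) were seeded 2,000 per well, rested 6 h at 37 C/5% CO2, then pin-dosed with compounds in DMSO for 18 h at 37 C; luciferase read by One-Glo luminescence after 30 min at room temperature.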

Assay [8] has as its target Thyrotropin receptor (Homo sapiens) (UniProt P16473). The assay is described as follows: qHTS assay to identify small molecule agonists of the thyroid stimulating hormone receptor (TSHR) signaling pathway (AID 1224843; calls by dose curve; further: nearly all actives have a fitted effect of over 45% in size; further: potency means the concentration at half of the fitted maximal effect). The essentials:
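TSHR-expressing HEK293 cells (800 per well) were exposed to compounds for 30 min at room temperature. cAMP was then detected by HTRF competition with cAMP-d2 and anti-cAMP cryptate, read after 1 h at room temperature. Fifteen concentrations, triplicate.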

Assay [9] can be described thus: qHTS assay to identify small molecule antagonists of the estrogen related receptor signaling pathway with the pleiotropic PPARgamma coactivator (PGC) from Tox21 10K library - cell viability counter screen (AID 1224840; active means well fitted cell-killing curve with a large enough effect in the repeat runs, not every such curve was filed as active; further: nearly all actives have a fitted effect of over 40% in size; further: potency means the concentration at half of the fitted maximal effect). The essentials:
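Here the PGC/ERR cells serve as a cytotoxicity control: they are exposed to compounds for 17.5 hours at 37 C, and live-cell signal is quantified using CellTiter-Fluor fluorescence.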

The nature of assay [10]: qHTS assay to identify small molecule antagonists of the estrogen related receptor signaling pathway with the pleiotropic PPARgamma coactivator (PGC) from Tox21 10K library (AID 1224841; call rule not given here; further: actives are mostly falling curves and most rising ones were filed inactive; nearly all actives have a fitted effect of over 50% in size; further: potency means the concentration at half of the fitted maximal effect). The procedure, abridged: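 Each well held 2,000 PGC/ERR cells, pre-incubated six hours (37 C, 5% CO2). Test substances in DMSO were added by pin tool and left for 18 h at 37 C before luciferase detection by One-Glo.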

Several values for one entry are separate records, joined by “and”; a condition that tells them apart may be missing. Equal values may be shown once. Inconclusive results are not listed. Where a structure was tested more than once in an assay, its records may differ in their call. Activity calls are given as the source filed them. Unless noted, the call rests on the fitted dose curve; in most records, active means well fitted curve in the direction sought with a large enough effect in the repeat runs; inconclusive means weak or mixed curves; inactive means no such curve, though single readings can be large; an effect the other way counts as inactive or inconclusive.

These results are taken from PubChem BioAssay (Tox21).
On the % scale 0 is the no-effect control and ±100 the full control effect.

Sequence of Thyrotropin receptor (Homo sapiens) (P16473 whole entry, looked up): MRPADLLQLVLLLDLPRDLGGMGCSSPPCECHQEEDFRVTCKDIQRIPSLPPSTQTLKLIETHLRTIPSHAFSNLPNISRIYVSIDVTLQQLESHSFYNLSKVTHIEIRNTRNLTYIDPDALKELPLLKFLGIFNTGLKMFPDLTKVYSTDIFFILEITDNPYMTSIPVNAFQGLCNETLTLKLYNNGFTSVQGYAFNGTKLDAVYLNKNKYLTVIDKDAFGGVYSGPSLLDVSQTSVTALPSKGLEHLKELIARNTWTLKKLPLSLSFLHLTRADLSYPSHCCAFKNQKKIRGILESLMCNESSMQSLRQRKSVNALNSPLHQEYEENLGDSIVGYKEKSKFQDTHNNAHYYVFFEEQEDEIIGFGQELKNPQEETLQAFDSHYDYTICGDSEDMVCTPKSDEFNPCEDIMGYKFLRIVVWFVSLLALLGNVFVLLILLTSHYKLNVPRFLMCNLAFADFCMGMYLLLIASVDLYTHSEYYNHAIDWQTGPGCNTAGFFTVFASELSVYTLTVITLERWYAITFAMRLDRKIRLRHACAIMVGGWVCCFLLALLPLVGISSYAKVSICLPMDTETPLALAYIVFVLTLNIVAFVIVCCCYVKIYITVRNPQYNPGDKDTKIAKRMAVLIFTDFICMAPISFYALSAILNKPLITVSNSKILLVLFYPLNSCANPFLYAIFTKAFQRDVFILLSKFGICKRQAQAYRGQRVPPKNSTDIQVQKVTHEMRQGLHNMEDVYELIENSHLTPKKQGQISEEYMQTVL
Sequence of Nuclear receptor subfamily 1 group I member 3 (Homo sapiens) (Q14994 whole entry, looked up): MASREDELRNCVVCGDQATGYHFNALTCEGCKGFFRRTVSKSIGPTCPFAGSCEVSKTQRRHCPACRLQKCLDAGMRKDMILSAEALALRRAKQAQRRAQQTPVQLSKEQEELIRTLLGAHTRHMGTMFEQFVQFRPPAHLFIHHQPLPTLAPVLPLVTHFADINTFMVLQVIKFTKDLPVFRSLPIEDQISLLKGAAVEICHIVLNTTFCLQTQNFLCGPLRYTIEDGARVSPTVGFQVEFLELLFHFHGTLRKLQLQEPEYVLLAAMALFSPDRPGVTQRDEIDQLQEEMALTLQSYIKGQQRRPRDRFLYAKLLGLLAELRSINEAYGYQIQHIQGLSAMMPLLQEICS
Sequence of Luciferin 4-monooxygenase (Photinus pyralis) (P08659 whole entry, looked up): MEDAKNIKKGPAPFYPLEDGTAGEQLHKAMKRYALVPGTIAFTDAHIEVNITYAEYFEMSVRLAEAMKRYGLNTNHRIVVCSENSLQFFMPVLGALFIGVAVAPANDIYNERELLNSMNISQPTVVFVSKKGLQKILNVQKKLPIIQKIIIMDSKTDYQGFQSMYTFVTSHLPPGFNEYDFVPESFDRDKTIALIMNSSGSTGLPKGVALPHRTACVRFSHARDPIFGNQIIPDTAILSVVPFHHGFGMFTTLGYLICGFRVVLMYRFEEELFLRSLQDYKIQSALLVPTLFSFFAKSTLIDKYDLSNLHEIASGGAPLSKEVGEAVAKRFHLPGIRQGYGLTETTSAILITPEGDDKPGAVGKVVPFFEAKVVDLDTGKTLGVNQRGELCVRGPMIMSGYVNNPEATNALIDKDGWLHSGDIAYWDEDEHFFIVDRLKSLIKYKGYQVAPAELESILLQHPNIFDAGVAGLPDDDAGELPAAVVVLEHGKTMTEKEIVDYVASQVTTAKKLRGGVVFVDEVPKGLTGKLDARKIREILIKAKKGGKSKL

For the compound `O=C1Cc2cc(CCN3CCN(c4nsc5ccccc45)CC3)c(Cl)cc2N1`, the Potency in assay [1] was 29.8 µM (active). The Potency entry in [2], in assay [3], in assay [4], in assay [5], in assay [6] and in assay [7] was “inactive” in each case. Further, in assay [8], the Potency result was “inactive”.
For the compound `NNc1nc(-c2ccc(N)cc2)cs1`, the Potency was 54.5 µM (active) in assay [1], 35.6 µM (active) in assay [2], 61.1 µM (active) in assay [9] and 61.1 µM (active) in [10]. Besides, the Potency result in [3], in assay [4], in [5] and in assay [7] was “inactive” throughout.
In the case of `NNc1nc(-c2ccccc2)cs1`, the Potency in assay [1] was 7.05 µM (active); in assay [2], 32.6 µM (active); in assay [6] it was 49.9 µM (active). The Potency entry in [3], in assay [4], in assay [5], in [10], in assay [7] and in assay [8] was “inactive” in each case.
Turning to `CCCCCCCCCCCCCC[P+](CCCC)(CCCC)CCCC` (tested in a mixture with another compound), the Potency is 24.5 µM (active) in assay [1]; 19.4 µM (active) in assay [3]; 19.4 µM (active) in assay [4]; 17.3 µM (active) in [5]; 17.3 µM (active) in [9]. In addition, the Potency entry in [2], in [6] and in [8] was “inactive” throughout.
Turning to `CCN1/C(=C/C=C/c2sc3ccccc3[n+]2CC)Sc2ccccc21`, the Potency in assay [1] was 5.8 µM (active); in assay [2], 9.52 µM (active); in assay [3], 13 µM (active); in assay [4], 11.6 µM (active); in assay [5], 14.6 µM (active); in [9] it was 6.51 µM (active). For the same compound, the activation was -9.24% [at 19 µM] (inactive) in assay [6], -14.5% [at 19 µM] (inactive) in assay [7] and 1.82% [at 19 µM] (inactive) in assay [8].
As to `O=C(Nc1ccc(Oc2ccc(Cl)cc2)c(Cl)c1)c1cc(I)cc(I)c1O`, the Potency result in assay [1], in [2], in assay [3], in assay [4], in [5] and in assay [6] was “inactive” each time. For the same compound, the Potency entry in assay [7] and in assay [8] was “inactive” throughout.
With `CCC1=C[C@@H]2CN(C1)Cc1c([nH]c3ccccc13)[C@@](C(=O)OC)(c1cc3c(cc1OC)N(C)[C@H]1[C@@](O)(C(=O)OC)[C@H](OC(C)=O)[C@]4(CC)C=CCN5CC[C@]31[C@@H]54)C2`, the Potency was 0.0188 µM (active) in [1], 4.22 µM (active) in assay [3], 2.37 µM (active) in assay [4] and 0.106 µM (active) in [5]. In addition, the Potency result in assay [2], in assay [6], in [10] and in [7] was “inactive” in each case.
As for `COCCCC/C(=N\OCCN)c1ccc(C(F)(F)F)cc1`, the Potency result in [1], in [2], in assay [3], in assay [4], in assay [5] and in assay [6] was “inactive” in each case. For the same compound, the Potency entry in assay [9], in assay [7] and in assay [8] was “inactive” throughout. Further, the Potency in [10] is 2.98 µM (active).
On to `CC(=O)S[C@@H]1CC2=CC(=O)CC[C@]2(C)[C@H]2CC[C@@]3(C)[C@@H](CC[C@@]34CCC(=O)O4)[C@H]12`, for which the Potency result in assay [1], in assay [2], in assay [3], in [4], in assay [6] and in assay [8] was “inactive” in each case. Also, in [5], the Potency was 54.5 µM (active).
With `CC1=NC(C)OC1C` (stereo not given), the Potency entry in assay [1], in assay [2], in assay [3], in assay [4], in assay [5] and in assay [6] was “inactive” throughout. Further, the Potency entry in assay [9] and in [8] was “inactive” throughout.
In the case of `C=CC(=O)OCC(CO)(COCC(COC(=O)C=C)(COC(=O)C=C)COC(=O)C=C)COC(=O)C=C`, the Potency is 4.8 µM (active) in [1]; 6.78 µM (active) in assay [3]; 6.04 µM (active) in [4]; 5.38 µM (active) in assay [5]; 3.4 µM (active) in [9]; 6.04 µM (active) in assay [8]. Moreover, the Potency entry in assay [2] and in [6] was “inactive” each time.
In the case of `CCCCCCCCCCCC[N+](C)(C)CCCCCCCCCCCC`, the Potency is 27.3 µM (active) in [1]; 79.6 µM (active) in assay [2]; 27.3 µM (active) in assay [3]; 24.3 µM (active) in [4]; 27.3 µM (active) in assay [5]; 27.3 µM (active) in assay [9]. Besides, the Potency in assay [8] was 24.3 µM (active). Also, the Potency result in [6] and in assay [7] was “inactive” throughout.
In the case of `O=C(N/N=C/c1ccccc1O)c1ccncc1`, the Potency in assay [1] is 9.44 µM (active); in assay [2], 27.5 µM (active). For the same compound, the Potency entry in assay [3], in assay [4], in assay [5], in assay [6], in assay [9] and in assay [7] was “inactive” throughout. Also, in assay [8], the Potency entry was “inactive”.
Turning to `C/C(=C(/OCCOc1ccc(Cl)cc1)c1ccc(Cl)cc1Cl)n1ccnc1`, the Potency entry in [1], in assay [2], in assay [3], in [4], in [5] and in assay [6] was “inactive” in each case. Further, the Potency result in assay [9] and in assay [8] was “inactive” in each case.
For the compound `N/C(=N\N=C\c1ccc(Cl)cc1)N/N=C/c1ccc(Cl)cc1`, the values for the Potency in assay [1] and in assay [2] were 33.5 µM (active) and 9.77 µM (active), respectively. The Potency entry in assay [3], in assay [4], in assay [5], in assay [6], in [10] and in assay [7] was “inactive” in each case. Besides, the Potency entry in assay [8] is “inactive”.
Take `Cc1cc2c(cc1C(F)(F)F)N(C(=O)Nc1ccc(Oc3cccnc3C)nc1)CC2`: the Potency was 15.6 µM (active) in [1] and 7.81 µM (active) in [10]. Further, the Potency entry in [2], in [3], in assay [4], in [5], in [6] and in assay [7] was “inactive” in each case.
On to `OC1(c2ccc(Cl)c(C(F)(F)F)c2)CCN(CCCC(c2ccc(F)cc2)c2ccc(F)cc2)CC1`, for which the Potency in [1] is 21.1 µM (active); in [3], 23.7 µM (active); in [4], 13.3 µM (active); in [5], 13.3 µM (active); in assay [9] it was 18.8 µM (active); in assay [10], 29.8 µM (active). For the same compound, the Potency result in assay [2], in [6], in assay [7] and in [8] was “inactive” each time.
Regarding `COC(=O)C1=C(C)NC(C)=C(C(=O)OCC(C)C)C1c1ccccc1[N+](=O)[O-]` (stereo not given), the Potency in [1] is 21.7 µM (active) and 29.8 µM (active); in [9] it was 27.3 µM (active) and inactive; in [10] it was 13.7 µM (active) and 21.1 µM (active). Moreover, the Potency entry in assay [2], in assay [3], in [4], in assay [5], in [7] and in assay [8] was “inactive” throughout.
Turning to `Cc1[nH]nc2c1N=C(c1ccccc1Cl)c1cc([N+](=O)[O-])ccc1N2`, the Potency is 24.3 µM (active) in [1]; 63.3 µM (active) in [2]; 27.3 µM (active) in assay [3]; 21.7 µM (active) in assay [4]; 7.7 µM (active) in assay [5]; 34.4 µM (active) in [9]. For the same compound, the Potency entry in [6] and in assay [8] was “inactive” in each case.
For `O=C1C=CC(=O)N1`, the Potency in assay [1] is 49.8 µM (active); in assay [2], 32.6 µM (active); in [3], 55.9 µM (active); in [4], 55.9 µM (active); in assay [5], 31.4 µM (active); in [9], 44.4 µM (active). Further, in [8], the Potency is 7.04 µM (active). Moreover, the Potency entry in [6] and in assay [7] was “inactive” in each case.
